Laboratory results: PubChem BioAssay (Tox21)
Results filed as inconclusive are left out. Active and inactive are the calls of the source. The call rests on the fitted dose curve; in most records, active means well fitted inhibition curve with a large enough effect in the signal ratio in the repeat runs (not every such curve was filed as active); inconclusive means weak or mixed curves, or effect the other way; inactive means no such curve, though single readings can be large or run the other way; the % refers to the signal ratio.

What follows are molecules tested against Glucocorticoid receptor (Homo sapiens) (UniProt P04150) (assay: qHTS assay to identify small molecule antagonists of the glucocorticoid receptor (GR) signaling pathway (AID 720692)). Details: GR-bla HeLa, beta-lactamase FRET ratio, dexamethasone-stimulated, 18 h; series mostly up to 58.5 µM.
Glucocorticoid receptor (Homo sapiens), sequence (P04150 whole entry, looked up): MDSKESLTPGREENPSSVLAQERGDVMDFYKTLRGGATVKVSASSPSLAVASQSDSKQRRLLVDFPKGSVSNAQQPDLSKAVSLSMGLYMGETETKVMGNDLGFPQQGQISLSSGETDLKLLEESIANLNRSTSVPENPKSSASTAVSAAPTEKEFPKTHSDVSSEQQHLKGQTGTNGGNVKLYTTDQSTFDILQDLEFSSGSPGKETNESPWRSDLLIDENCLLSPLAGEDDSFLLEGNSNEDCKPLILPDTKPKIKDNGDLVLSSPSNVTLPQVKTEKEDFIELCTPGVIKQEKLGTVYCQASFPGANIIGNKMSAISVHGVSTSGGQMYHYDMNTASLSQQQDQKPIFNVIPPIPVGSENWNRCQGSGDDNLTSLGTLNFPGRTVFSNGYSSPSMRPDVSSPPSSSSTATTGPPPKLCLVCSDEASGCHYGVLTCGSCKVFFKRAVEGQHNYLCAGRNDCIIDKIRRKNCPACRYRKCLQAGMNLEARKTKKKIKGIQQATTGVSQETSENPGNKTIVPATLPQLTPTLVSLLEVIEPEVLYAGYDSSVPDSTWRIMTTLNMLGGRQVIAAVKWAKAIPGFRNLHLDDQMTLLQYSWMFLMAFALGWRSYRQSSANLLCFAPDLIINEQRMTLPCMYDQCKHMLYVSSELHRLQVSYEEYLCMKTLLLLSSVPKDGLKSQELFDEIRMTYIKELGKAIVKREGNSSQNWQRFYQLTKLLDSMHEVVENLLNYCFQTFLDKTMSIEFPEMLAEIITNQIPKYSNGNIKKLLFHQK
Procedure, shortened: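 HeLa GR-bla cells; cmpd + dex 5 nM final, 18 h 37 C; LiveBLAzer B/G FRET substrate 2 h RT; fluorescence intensity read. Antagonist mode, qHTS.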

Compound	outcome
O=C(COCCOCCOCC(=O)Nc1c(I)cc(I)c(C(=O)O)c1I)Nc1c(I)cc(I)c(C(=O)O)c1I	inactive
COCCOCCOCCOC	inactive
CCCCC(=O)N(C)C	inactive
CC(Cl)COP(=O)(OCC(C)Cl)OCC(C)Cl (centres undefined)	inactive
CCCCC/C=C/CC(=O)OC	inactive
NS(=O)(=O)c1ccc(Cl)c(S(N)(=O)=O)c1	inactive
F[Si-2](F)(F)(F)(F)F	inactive
Cc1ccccc1OCC1CO1 (centres undefined)	inactive
Cc1nc(C)nc(N2C[C@@H](C)N(c3ccnc([C@@H](C)O)n3)[C@@H](C)C2)n1	inactive
CC(=O)OC(C)c1ccccc1 (centres undefined)	inactive
O=C(O)c1ccccc1C(=O)OCc1ccccc1	inactive
C=COCCOCCOC=C	inactive
CCN(Cc1cccc(S(=O)(=O)O)c1)c1ccccc1	inactive
CC1=NN(c2ccc(S(=O)(=O)O)cc2)C(=O)C1N=Nc1ccccc1 (centres undefined)	inactive
C=CCOCC(CO)(COCC=C)COCC=C	inactive
C=C[Si](C)(C)O[Si](C)(C)C=C	inactive
O=C(O)c1ccccc1C(=O)Nc1ccc(S(=O)(=O)Nc2nccs2)cc1	inactive
Nc1cc(S(=O)(=O)O)ccc1S(=O)(=O)O	inactive
CCCCOC(=O)C(C)OC(=O)CCC (centres undefined)	inactive
